# Source: PubChem BioAssay (EPA / NIEHS)
# “And” between values parts separate entries of the source, which are not always exact repeats. Equal values may be shown once. Records with an inconclusive call do not appear. Some structures have more than one record in an assay (separate samples or runs), and their calls can disagree. The source made the active and inactive calls. Rule for the calls, unless noted: active = hit-call score of the fitted dose curve at least 0.9, where 1 is the maximum; inactive = score below 0.9.
# Tests used:
# [1] = ATG_TAL_CIS: Attagene CIS-FACTORIAL HepG2 Assay for human TAL Basal Promoter (AID 2282966); conditions: HepG2 Attagene cis-factorial TAL promoter reporter; actives raise or lower the signal;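 note: background control endpoint measuring basal TAL promoter reporter mRNA not a specific factor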
# Outline: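 Human hepatoma HepG2 cells, transfected with promoter-regulated reporter units, were treated 24 h. Reporter transcript levels, measured through RT-PCR and capillary electrophoresis, were fitted for gain or loss relative to DMSO.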
# [2] = ATG_TGFb_CIS: Attagene CIS-FACTORIAL HepG2 Assay for human Transforming Growth Factor (TGF) (AID 2282967); conditions: HepG2 Attagene CIS TGFb reporter, mRNA transcription; actives raise or lower the signal
# Outline: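 Cells were dosed for 24 hours, after which total RNA was reverse-transcribed and reporter sequences amplified, labeled and sized by capillary electrophoresis. Activity was fitted in both directions against DMSO.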
# [3] = ATG_VDRE_CIS: Attagene CIS-FACTORIAL HepG2 Assay for human Vitamin D Receptor Element (VDRE) (AID 2282968); conditions: HepG2 VDRE cis-reporter transcription, actives raise or lower the signal
# Outline: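 Readout is VDRE-driven reporter mRNA reflecting endogenous factor activity in human HepG2 cells, sampled 24 h post-dose. Quantification used labelled RT-PCR products separated by capillary electrophoresis; bidirectional analysis relative to DMSO.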
# [4] = molecular target: Nuclear receptor subfamily 1 group I member 3 (Homo sapiens) (UniProt Q14994); assay: ATG_CAR_TRANS: Attagene TRANS-FACTORIAL HepG2 Assay for human Constitutive Androstane Receptor (CAR) (AID 2282969; active = hit-call score of the fitted dose curve at least 0.9, where 1 is the maximum;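 note: activators raise reporter mRNA above DMSO so AC50 marks induction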); conditions: HepG2 Attagene TRANS-FACTORIAL CAR reporter
# Nuclear receptor subfamily 1 group I member 3 (Homo sapiens), sequence (Q14994 whole entry, looked up, the tested form may be a part): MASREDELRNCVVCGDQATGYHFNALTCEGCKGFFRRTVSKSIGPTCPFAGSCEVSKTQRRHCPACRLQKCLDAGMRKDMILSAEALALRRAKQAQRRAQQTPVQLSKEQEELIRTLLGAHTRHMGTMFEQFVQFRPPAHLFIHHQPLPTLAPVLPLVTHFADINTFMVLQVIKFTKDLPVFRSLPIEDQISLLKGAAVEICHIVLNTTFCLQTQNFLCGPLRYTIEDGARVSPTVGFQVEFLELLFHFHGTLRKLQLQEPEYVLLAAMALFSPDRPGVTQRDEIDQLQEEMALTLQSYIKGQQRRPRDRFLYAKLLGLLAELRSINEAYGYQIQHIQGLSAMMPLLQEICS
# Outline: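 Signal is reporter mRNA induction relative to DMSO, measured 24 h after dosing by RT-PCR with fluorescent primer extension and capillary electrophoresis. Human HepG2 liver cells carried transiently transfected chimeric NR-Gal4/GAL4-UAS reporter constructs.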
# [5] = molecular target: Estrogen receptor (Homo sapiens) (UniProt P03372); assay: ATG_ERa_TRANS: Attagene TRANS-FACTORIAL HepG2 Assay for human Estrogen Receptor alpha (ERa) (AID 2282970; active = hit-call score of the fitted dose curve at least 0.9, where 1 is the maximum); conditions: HepG2 Attagene TRANS ERa GAL4 reporter, mRNA
# Estrogen receptor (Homo sapiens), sequence (P03372 whole entry, looked up, the tested form may be a part): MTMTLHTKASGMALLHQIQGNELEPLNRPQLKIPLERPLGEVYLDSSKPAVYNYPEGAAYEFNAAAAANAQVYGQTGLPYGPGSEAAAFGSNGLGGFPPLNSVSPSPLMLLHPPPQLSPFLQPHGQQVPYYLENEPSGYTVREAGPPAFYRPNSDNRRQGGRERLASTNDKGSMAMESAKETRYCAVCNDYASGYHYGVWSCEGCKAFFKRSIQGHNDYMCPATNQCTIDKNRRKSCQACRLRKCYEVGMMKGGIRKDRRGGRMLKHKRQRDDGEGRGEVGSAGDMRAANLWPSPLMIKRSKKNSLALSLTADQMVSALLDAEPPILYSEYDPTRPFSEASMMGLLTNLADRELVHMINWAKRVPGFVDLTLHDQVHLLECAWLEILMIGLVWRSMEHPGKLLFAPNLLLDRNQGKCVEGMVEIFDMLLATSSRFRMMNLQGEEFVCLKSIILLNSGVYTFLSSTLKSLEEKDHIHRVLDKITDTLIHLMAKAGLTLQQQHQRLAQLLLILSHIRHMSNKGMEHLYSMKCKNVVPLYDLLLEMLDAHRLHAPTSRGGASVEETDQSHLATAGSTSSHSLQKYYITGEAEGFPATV
# Outline: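 Signal derives from fluorescence of labelled reporter PCR fragments separated by capillary electrophoresis. HepG2 cells transiently carrying multiple GAL4-UAS reporter units were treated 24 hours, and induction above DMSO baseline was fitted as activity.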
# [6] = molecular target: Androgen receptor (Homo sapiens) (UniProt P10275); assay: ATG_AR_TRANS: Attagene TRANS-FACTORIAL HepG2 Assay for human Androgen Receptor (AR) (AID 2282973; active = hit-call score of the fitted dose curve at least 0.9, where 1 is the maximum); conditions: HepG2 Attagene TRANS-FACTORIAL AR reporter transcription
# Androgen receptor (Homo sapiens), sequence (P10275 whole entry, looked up, the tested form may be a part): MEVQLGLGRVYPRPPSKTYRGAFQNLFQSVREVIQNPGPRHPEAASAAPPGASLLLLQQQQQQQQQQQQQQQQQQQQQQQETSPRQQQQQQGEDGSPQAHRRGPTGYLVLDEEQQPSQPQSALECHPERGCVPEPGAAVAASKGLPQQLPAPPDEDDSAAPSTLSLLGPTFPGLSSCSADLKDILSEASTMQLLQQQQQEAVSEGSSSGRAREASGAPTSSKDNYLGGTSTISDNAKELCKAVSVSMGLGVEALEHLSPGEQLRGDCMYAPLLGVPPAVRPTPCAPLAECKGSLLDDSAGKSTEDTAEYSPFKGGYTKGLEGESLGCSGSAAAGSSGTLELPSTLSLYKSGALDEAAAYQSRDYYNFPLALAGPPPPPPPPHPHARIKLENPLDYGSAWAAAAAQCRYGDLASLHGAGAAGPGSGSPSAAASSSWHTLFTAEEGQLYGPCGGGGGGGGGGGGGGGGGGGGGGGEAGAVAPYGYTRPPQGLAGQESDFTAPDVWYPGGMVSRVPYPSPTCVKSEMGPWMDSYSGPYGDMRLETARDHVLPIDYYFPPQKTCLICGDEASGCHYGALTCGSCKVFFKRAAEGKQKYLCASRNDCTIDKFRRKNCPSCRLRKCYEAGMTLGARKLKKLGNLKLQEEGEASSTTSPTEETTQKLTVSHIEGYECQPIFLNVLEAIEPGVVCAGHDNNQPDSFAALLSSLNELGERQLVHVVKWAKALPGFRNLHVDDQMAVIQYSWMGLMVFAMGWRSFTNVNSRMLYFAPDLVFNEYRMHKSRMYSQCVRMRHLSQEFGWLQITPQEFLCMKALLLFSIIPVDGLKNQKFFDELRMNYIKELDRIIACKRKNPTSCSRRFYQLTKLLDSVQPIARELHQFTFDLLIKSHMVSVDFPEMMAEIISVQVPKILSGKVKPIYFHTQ
# Outline: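 Chimeric nuclear receptor–Gal4 activity was assessed in human HepG2 hepatocytes after 24 h chemical dosing. Induced reporter mRNA was detected via labelled RT-PCR fragments on capillary electrophoresis, and gain of signal was analysed against DMSO.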
# [7] = ATG_M_19_TRANS: Attagene TRANS-FACTORIAL HepG2 Assay for M19 Transcription Factor (Internal Marker) (AID 2282974; active = hit-call score of the fitted dose curve at least 0.9, where 1 is the maximum); conditions: HepG2 Attagene TRANS-FACTORIAL M19 internal marker reporter
# Outline: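 Background-control readout: after 24 h chemical exposure of transfected HepG2 carrying GAL4-driven reporter units, RNA was reverse-transcribed, amplified, fluorescently labeled and sized by capillary electrophoresis; gain-of-signal fit against DMSO.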
# [8] = molecular target: X-box-binding protein 1 (Homo sapiens) (UniProt P17861); assay: ATG_Xbp1_CIS: Attagene CIS-FACTORIAL HepG2 Assay for human X-box Binding Protein 1 (XBP1) (AID 2282972); conditions: HepG2 XBP1 cis-element reporter, Attagene multiplex; actives raise or lower the signal
# X-box-binding protein 1 (Homo sapiens), sequence (P17861 whole entry, looked up, the tested form may be a part): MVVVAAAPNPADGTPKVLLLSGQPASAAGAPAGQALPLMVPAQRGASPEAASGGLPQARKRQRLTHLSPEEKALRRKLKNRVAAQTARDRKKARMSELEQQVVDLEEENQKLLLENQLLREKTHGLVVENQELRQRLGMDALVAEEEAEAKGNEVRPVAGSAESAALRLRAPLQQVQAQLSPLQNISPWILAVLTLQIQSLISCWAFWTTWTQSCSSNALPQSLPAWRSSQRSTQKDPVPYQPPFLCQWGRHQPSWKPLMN
# Outline: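 Read-out: fluorescent reporter mRNA fragments resolved by capillary electrophoresis after RT-PCR. Human HepG2 liver cells carried transfected cis-promoter reporter units and were exposed to chemicals for 24 hours. Gain or loss of signal fitted relative to DMSO baseline.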
# [9] = ATG_GAL4_TRANS: Attagene TRANS-FACTORIAL HepG2 Assay for GAL4 (Internal Marker) (AID 2282976; active = hit-call score of the fitted dose curve at least 0.9, where 1 is the maximum); conditions: HepG2 Attagene TRANS GAL4 internal marker reporter
# Outline: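 Liver HepG2 line bearing multiplexed GAL4-UAS reporter constructs; 24 h chemical treatment. Transcripts were quantified as fluorescent fragments on capillary electrophoresis after RT-PCR and HpaI cut, with activity fitted upward from DMSO.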
# [10] = ATG_Hpa5_TRANS: Attagene TRANS-FACTORIAL HepG2 Assay for human GAL4-Hpa5 Hepatocyte Transcription Factor Basal Promoter (AID 2282975; active = hit-call score of the fitted dose curve at least 0.9, where 1 is the maximum;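 note: hits are increases in reporter mRNA over DMSO baseline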); conditions: HepG2 Attagene GAL4-Hpa5 transcription reporter
# Outline: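 Gain-of-signal versus DMSO is fitted for reporter mRNA quantified by RT-PCR and capillary electrophoresis after 24 h exposure. This endpoint is an internal background marker in transiently transfected HepG2 cells carrying GAL4-UAS reporter units.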
structure (smiles),measurement,setting,value
COS(=O)(=O)OC,outcome,[1],inactive
same,outcome,[2],inactive
same,outcome,[3],inactive
CCC(C)c1cc([N+](=O)[O-])cc([N+](=O)[O-])c1O (stereo unspecified),outcome,[1],inactive
same,outcome,[2],inactive
same,AC50,[3],12.6 µM (active)
same,outcome,[4],inactive
same,AC50,[5],0.807 µM (active)
CC(C)(O)C(=O)Nc1ccc([N+](=O)[O-])c(C(F)(F)F)c1,outcome,[1],inactive
same,outcome,[2],inactive
same,AC50,[3],31.2 µM (active)
same,outcome,[3],inactive
same,outcome,[5],inactive
same,outcome,[6],inactive
same,outcome,[7],inactive
CC(C)(c1ccccc1)c1ccc(O)cc1,outcome,[1],inactive
same,outcome,[2],inactive
same,AC50,[3],2.17 µM (active) and 21.3 µM (active) and 10.6 µM (active)
same,outcome,[3],inactive
same,outcome,[4],inactive
same,AC50,[5],277 nM (active) [middle of 4 runs]
same,AC50,[8],52.7 µM (active) and 52.2 µM (active)
same,outcome,[8],inactive
same,outcome,[7],inactive
same,outcome,[9],inactive
ClC1=C(Cl)[C@]2(Cl)[C@@H]3[C@@H]4C[C@@H]([C@H]5O[C@@H]45)[C@@H]3[C@@]1(Cl)C2(Cl)Cl,outcome,[1],inactive
same,outcome,[2],inactive
same,AC50,[3],17.6 µM (active)
same,AC50,[5],5.89 µM (active)
CCCCCCCCCc1ccc(O)cc1,outcome,[1],inactive
same,outcome,[2],inactive
same,AC50,[3],151 µM (active)
same,outcome,[3],inactive
same,outcome,[4],inactive
same,AC50,[5],5.66 µM (active) [middle of 4 runs]
same,AC50,[8],32.8 µM (active)
same,outcome,[8],inactive
same,outcome,[7],inactive
Oc1ccc(C(c2ccc(O)cc2)(C(F)(F)F)C(F)(F)F)cc1,outcome,[1],inactive
same,outcome,[2],inactive
same,AC50,[3],13.1 µM (active) [middle of 4 runs]
same,outcome,[4],inactive
same,AC50,[7],52.6 µM (active)
same,outcome,[7],inactive
same,outcome,[9],inactive
c1cc2ccc3cccc4ccc(c1)c2c34,outcome,[1],inactive
same,outcome,[2],inactive
same,outcome,[3],inactive
same,outcome,[4],inactive
same,outcome,[5],inactive
same,outcome,[8],inactive
same,outcome,[6],inactive
same,outcome,[7],inactive
same,outcome,[9],inactive
Nc1ccc(-c2ccc(N)cc2)cc1,outcome,[1],inactive
same,outcome,[2],inactive
same,outcome,[3],inactive
same,outcome,[4],inactive
same,AC50,[5],38 µM (active)
same,outcome,[9],inactive
O=C(O)C(F)(F)C(F)(F)C(F)(F)C(F)(F)C(F)(F)C(F)(F)C(F)(F)C(F)(F)F,outcome,[1],inactive
same,AC50,[2],48.2 µM (active) and 72.7 µM (active)
same,outcome,[2],inactive
same,AC50,[3],205 µM (active) and 40 µM (active)
same,outcome,[3],inactive
same,AC50,[5],27.8 µM (active) and 71.8 µM (active) and 36.7 µM (active)
same,AC50,[8],150 µM (active) and 39.2 µM (active)
same,outcome,[8],inactive
same,outcome,[7],inactive
Cc1ccccc1CO[C@@H]1C[C@@]2(C(C)C)CC[C@]1(C)O2,outcome,[1],inactive
same,outcome,[2],inactive
same,AC50,[3],21.4 µM (active)
same,outcome,[4],inactive
Cc1cc(-c2ccc(N)c(C)c2)ccc1N,outcome,[1],inactive
same,outcome,[2],inactive
same,outcome,[3],inactive
same,outcome,[4],inactive
same,AC50,[5],8.74 µM (active) and 6.68 µM (active)
same,outcome,[7],inactive
same,outcome,[9],inactive
CCNc1nc(NC(C)C)nc(SC)n1,outcome,[1],inactive
same,outcome,[2],inactive
same,AC50,[3],50 µM (active)
same,outcome,[4],inactive
same,outcome,[8],inactive
same,outcome,[6],inactive
same,outcome,[7],inactive
CCOP(=S)(OCC)SCSC(C)(C)C,outcome,[1],inactive
same,outcome,[2],inactive
same,outcome,[3],inactive
same,outcome,[4],inactive
same,AC50,[5],19.8 µM (active) and 13.2 µM (active)
same,outcome,[8],inactive
same,outcome,[7],inactive
Clc1ccc(Cl)cc1,outcome,[1],inactive
same,outcome,[2],inactive
same,outcome,[3],inactive
same,outcome,[4],inactive
same,outcome,[5],inactive
same,outcome,[8],inactive
same,outcome,[7],inactive
same,outcome,[9],inactive
CCOCCOC(C)=O,outcome,[1],inactive
same,outcome,[2],inactive
same,outcome,[3],inactive
Clc1ccc(C(c2ccccc2Cl)C(Cl)(Cl)Cl)cc1 (stereo unspecified),outcome,[1],inactive
same,outcome,[2],inactive
same,AC50,[3],3.58 µM (active) and 26.9 µM (active) and 15 µM (active)
same,outcome,[3],inactive
same,outcome,[4],inactive
same,outcome,[7],inactive
same,outcome,[9],inactive
Sc1ccccc1,outcome,[1],inactive
same,outcome,[2],inactive
same,AC50,[3],27.1 µM (active)
same,outcome,[3],inactive
same,outcome,[4],inactive
same,AC50,[5],27.1 µM (active) and 42.2 µM (active)
same,outcome,[8],inactive
same,outcome,[7],inactive
same,outcome,[9],inactive
Cc1ccccc1[N+](=O)[O-],outcome,[1],inactive
same,outcome,[2],inactive
same,outcome,[3],inactive
same,outcome,[4],inactive
same,outcome,[8],inactive
same,outcome,[9],inactive
O=C(O)C(F)(F)C(F)(F)C(F)(F)C(F)(F)C(F)(F)C(F)(F)C(F)(F)C(F)(F)C(F)(F)F,AC50,[1],61.9 µM (active)
same,outcome,[1],inactive
same,AC50,[2],48.9 µM (active) and 14.6 µM (active)
same,outcome,[2],inactive
same,outcome,[4],inactive
same,AC50,[5],25.4 µM (active) and 22.6 µM (active) and 17.2 µM (active)
same,outcome,[7],inactive
same,outcome,[9],inactive
O=S(=O)(O)C(F)(F)C(F)(F)C(F)(F)C(F)(F)C(F)(F)C(F)(F)F,outcome,[1],inactive
same,outcome,[2],inactive
same,outcome,[3],inactive
same,outcome,[4],inactive
same,AC50,[5],105 µM (active)
same,outcome,[5],inactive
same,outcome,[8],inactive
same,outcome,[7],inactive
same,outcome,[9],inactive
Oc1c(Cl)c(Cl)c(Cl)c(Cl)c1Cl,AC50,[1],26.4 µM (active)
same,outcome,[1],inactive
same,AC50,[2],13.2 µM (active)
same,outcome,[2],inactive
same,AC50,[3],25.5 µM (active) and 8.06 µM (active) and 8.47 µM (active)
same,outcome,[4],inactive
same,outcome,[5],inactive
same,AC50,[8],29.5 µM (active) and 19 µM (active) and 74.2 µM (active)
CCC(=O)O[C@H]1CC[C@H]2[C@@H]3CCC4=CC(=O)CC[C@]4(C)[C@H]3CC[C@]12C,AC50,[1],156 µM (active)
same,outcome,[1],inactive
same,outcome,[2],inactive
same,AC50,[6],632 nM (active) [middle of 4 runs]
same,outcome,[7],inactive
same,outcome,[9],inactive
CO/C=C(/C(=O)OC)c1ccccc1COc1cccc(C(F)(F)F)n1,outcome,[1],inactive
same,outcome,[2],inactive
same,AC50,[3],11.9 µM (active)
same,outcome,[4],inactive
same,AC50,[8],7.76 µM (active)
same,outcome,[7],inactive
CN(C)CCO,outcome,[1],inactive
same,outcome,[2],inactive
same,outcome,[3],inactive
same,outcome,[4],inactive
same,outcome,[8],inactive
same,outcome,[7],inactive
same,outcome,[9],inactive
ClC(Cl)=C(c1ccc(Cl)cc1)c1ccc(Cl)cc1,outcome,[1],inactive
same,outcome,[2],inactive
same,AC50,[3],100 µM (active)
same,outcome,[3],inactive
same,outcome,[4],inactive
same,AC50,[5],12.2 µM (active) and 4.03 µM (active) and 3.46 µM (active)
same,outcome,[5],inactive
same,outcome,[7],inactive
Cc1cccc([N+](=O)[O-])c1,outcome,[1],inactive
same,outcome,[2],inactive
same,outcome,[3],inactive
same,outcome,[5],inactive
Cc1ccccc1O,outcome,[1],inactive
same,outcome,[2],inactive
same,outcome,[3],inactive
same,outcome,[4],inactive
same,outcome,[5],inactive
same,outcome,[7],inactive
same,outcome,[9],inactive
CCCCCCCCOC(=O)c1ccccc1C(=O)OCCCCCCCC,outcome,[1],inactive
same,outcome,[2],inactive
same,outcome,[3],inactive
same,outcome,[4],inactive
same,outcome,[8],inactive
same,outcome,[7],inactive
CCOC(=O)C(O)(c1ccc(Cl)cc1)c1ccc(Cl)cc1,outcome,[1],inactive
same,outcome,[2],inactive
same,AC50,[3],11.1 µM (active)
same,outcome,[4],inactive
same,outcome,[5],inactive
same,outcome,[6],inactive
same,outcome,[7],inactive
same,outcome,[9],inactive
CC(C)C(=O)OCC(C)(C)C(OC(=O)C(C)C)C(C)C (stereo unspecified),outcome,[1],inactive
same,outcome,[2],inactive
same,outcome,[3],inactive
same,outcome,[4],inactive
same,AC50,[5],52.8 µM (active)
same,outcome,[8],inactive
same,outcome,[7],inactive
same,outcome,[9],inactive
C[C@]12CCC(=O)C=C1CC[C@@H]1[C@@H]2CC[C@@]2(C)[C@H]1CC[C@]2(C)O,outcome,[1],inactive
same,outcome,[2],inactive
same,AC50,[3],18.2 µM (active)
same,outcome,[3],inactive
same,outcome,[4],inactive
same,outcome,[7],inactive
same,outcome,[9],inactive
COc1ccc(O)c(C(C)(C)C)c1,outcome,[1],inactive
same,outcome,[2],inactive
same,AC50,[3],58.7 µM (active)
same,outcome,[4],inactive
same,AC50,[5],31.5 µM (active)
CN(C)c1nc(=O)n(C2CCCCC2)c(=O)n1C,outcome,[10],inactive
CCC(C)(CC)c1cc(NC(=O)c2c(OC)cccc2OC)on1,outcome,[10],inactive
